Source: PubChem BioAssay (NCATS)
Results filed as inconclusive are left out. Activity calls are given as the source filed them. Unless noted, no rule for the calls is given here.

Assays:
[1] = qHTS profiling of the MIPE4 collection as inhibitors of Plasmodium falciparum (3D7) proliferation (AID 743344);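 also: scaled between DMSO vehicle wells and 0.29 µM artemisinin as full inhibition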; details: P. falciparum 3D7 in erythrocytes, SYBR Green DNA fluorescence, 72 h; at 28.5 µM unless noted
In short: (§1)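 Parasite DNA was quantified by SYBR Green I fluorescence (ex 485, em 535 nm) after overnight lysis in saponin/Triton buffer at room temperature. Cultures at 0.3% parasitemia and 2.5% hematocrit were first exposed to compound for 72 h at 37 C; signals were normalised to artemisinin (0.29 uM) and vehicle wells.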

[2] = qHTS profiling of the MIPE4 collection as inhibitors of Plasmodium falciparum (DD2) proliferation (AID 743345); details: P. falciparum Dd2 in erythrocytes, SYBR Green DNA, 72 h; at 28.5 µM unless noted
In short: as §1

[3] = qHTS profiling of the MIPE4 collection as inhibitors of Plasmodium falciparum (DD2) proliferation (Rep 2) (AID 743346); details: P. falciparum Dd2 in erythrocytes, SYBR Green DNA, 72 h; at 28.5 µM unless noted
In short: as §1

[4] = qHTS profiling of the MIPE4 collection as inhibitors of Plasmodium falciparum (HB3) proliferation (AID 743347);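 also: plate controls were DMSO vehicle wells for no effect and artemisinin wells for full effect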; details: P. falciparum HB3 in erythrocytes, SYBR Green DNA, 72 h; at 28.5 µM unless noted
In short: as §1

[5] = High-throughput drug toxicity screening in the BPDCN cell line Gen2.2 (AID 1224824); details: Gen2.2 BPDCN cells; at 45.8 µM (top of the series) unless noted
In short: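 CellTiter-Glo luminescence after 48 h compound exposure of Gen2.2 cells; percent activity set with DMSO as 100% and bortezomib (9.2 uM final) as 0%. Cells seeded at 500 per well, RPMI + 10% FBS, 37 °C.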

[6] = High-throughput drug toxicity screening in the BPDCN cell line Cal-1 (AID 1224825); details: Cal-1 BPDCN cell viability, qHTS; at 45.8 µM (top of the series) unless noted
In short: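 CellTiter-Glo luminescence after 48 h compound exposure; percent activity scaled with DMSO as 100% and bortezomib (9.2 uM final) as 0%. Cal-1 cells seeded at 500/well in RPMI, 10% FBS, no phenol red.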

[7] = qHTS assay for measurement of the activity of small molecule inhibitors on Zika virus induced Caspase-3 activity in human astrocytoma cells (AID 1224859; active = well fitted curve in the direction sought with a large enough effect; an effect the other way counts as inactive or inconclusive; also: potency is read from the fitted curve at half-maximal effect)
In short: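 Caspase activation in ZIKV-infected SNB-19 cells (2 FFU/cell, 6 h) measured by Caspase-Glo 3/7 luminescence after 30 min RT; compound pre-incubated 1 h; normalised to uninfected and infected controls.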

[8] = qHTS Screen of the MIPE 4.0 Collection Against Ewings Sarcoma (RDES) (AID 1259252; active = well fitted curve in the direction sought with a large enough effect; an effect the other way counts as inactive or inconclusive; also: nearly all actives have a fitted effect of over 35% in size; also: potency is read from the fitted curve at half-maximal effect)
In short: (§2)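 Viability screen: 48 h incubation at 37C, 95% humidity, 5% CO2 with serially titrated compound, followed by CellTiter-Glo readout.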

[9] = qHTS Screen of the MIPE 4.0 Collection Against Ewings Sarcoma (EW8) (AID 1259255; active = well fitted curve in the direction sought with a large enough effect; an effect the other way counts as inactive or inconclusive; also: nearly all actives have a fitted effect of over 35% in size; also: potency is read from the fitted curve at half-maximal effect;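 as to viability: 100% = DMSO-treated cells and 0% = medium-only wells without cells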)
In short: as §2

[10] = qHTS Screen of the MIPE 4.0 Collection Against Ewings Sarcoma (TC32) (AID 1259256; active = well fitted curve in the direction sought with a large enough effect; an effect the other way counts as inactive or inconclusive; also: nearly all actives have a fitted effect of over 45% in size; also: potency is read from the fitted curve at half-maximal effect)
In short: as §2

[11] = qHTS profiling for inhibitors of Plasmodium falciparum (HB3) proliferation (AID 743324; active = well fitted curve in the direction sought with a large enough effect; an effect the other way counts as inactive or inconclusive;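 also: 100% = DMSO vehicle wells and 0% = artemisinin-treated control wells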); details: Plasmodium falciparum HB3 blood-stage proliferation; at 28.7 µM (top of the series)
In short: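 SYBR Green fluorescence (485 ex/535 em) of lysed cultures, incubated overnight at room temperature in the dark, quantifies parasite DNA. Infected erythrocytes at 0.3% parasitemia and 2.5% hematocrit were exposed 72 h; values normalized to DMSO and 0.29 uM artemisinin controls.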

[12] = Identifying Small Molecule Inhibitors of Pancreatic Cancer Stem Cells (SN12C, Adherent) (AID 1259358; active = well fitted curve in the direction sought with a large enough effect; an effect the other way counts as inactive or inconclusive;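 also: potency is read from the fitted curve at half-maximal effect; cell survival measured after 48 h of compound exposure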)
In short: (§3)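 Monolayer and spheroid cultures are compared. Spheroids form over 14 days in stem cell medium on hydrogel-coated low-attachment plates, then are exposed to compound for 48 h before CellTiter-Glo luminescence.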

[13] = Identifying Small Molecule Inhibitors of Pancreatic Cancer Stem Cells (A278, Adherent) (AID 1259361; active = well fitted curve in the direction sought with a large enough effect; an effect the other way counts as inactive or inconclusive;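 also: viability read after 48 h compound exposure; nearly all actives have a fitted effect of over 35% in size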)
In short: as §3

[14] = qHTS Screen of the MIPE 4.0 Collection Against Ewings Sarcoma (TC71) (AID 1259253; active = well fitted curve in the direction sought with a large enough effect; an effect the other way counts as inactive or inconclusive;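 also: 100% = DMSO-treated cells and 0% = medium-only wells without cells; nearly all actives have a fitted effect of over 40% in size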)
In short: as §2

Work on `Nc1nc(F)nc2c1ncn2[C@@H]1O[C@H](COP(=O)(O)O)[C@@H](O)[C@H]1O` yielded a parasite growth, % of DMSO control [1] of 27.2%, a parasite growth remaining, % of DMSO control (lower = more inhibition) [2] of 19.9% and a parasite growth, % of control (lower = inhibition) [3] of 10.9%. It also gave a growth, % of control [4] of 8.49%, a cell viability, % of control (lower = more cytotoxic) [5] of 97.6% and a viability (% of control) [6] of 12.5%. For the same compound, the Potency [7] was “inactive”, the Potency [8] was 11.8 µM (active) and the Potency [9] was 14.8 µM (active). The Potency [10] was 16.6 µM (active).
`CCCCCN(C)CCC(O)(P(=O)(O)O)P(=O)(O)O` showed a parasite growth, % of DMSO control [1] of 92.2%, a parasite growth remaining, % of DMSO control (lower = more inhibition) [2] of 92.9% and a parasite growth, % of control (lower = inhibition) [3] of 114%. The growth, % of control [4] was 90.7%, the cell viability, % of control (lower = more cytotoxic) [5] was 125% and the viability (% of control) [6] was 102%. The Potency [7] was “inactive”, the Potency [8] was “inactive” and the Potency [9] was “inactive”. The Potency [10] was “inactive”.
For `CO[C@H]1C=CC=C(C)C(=O)NC2=CC(=O)C(NCCN(C)C)=C(C[C@@H](C)C[C@H](OC)[C@@H](O)[C@@H](C)C=C(C)[C@@H]1OC(N)=O)C2=O`, the remaining proliferation (% of control), lower = more inhibition [11] was -2.33%, the parasite growth, % of DMSO control [1] was 5.12% and the parasite growth remaining, % of DMSO control (lower = more inhibition) [2] was 6.82%. It also gave a parasite growth, % of control (lower = inhibition) [3] of 6.75%, a growth, % of control [4] of 6.65% and a cell viability, % of control (lower = more cytotoxic) [5] of 4.49%. The viability (% of control) [6] was 3.52%, the Potency [7] was “inactive” and the Potency [8] was 0.235 µM (active). The Potency [9] was 0.235 µM (active), the Potency [10] was 0.0469 µM (active) and the Potency [12] was 0.0935 µM (active). For the same compound, the IC50 (viability decrease) [13] was 0.0059 µM (active).
Work on `O=C(CCc1ccc(O)cc1)c1c(O)cc(O)cc1O[C@@H]1O[C@H](CO)[C@H](O)[C@H](O)[C@H]1O` yielded a parasite growth, % of DMSO control [1] of 272%, a parasite growth remaining, % of DMSO control (lower = more inhibition) [2] of 79.6% and a parasite growth, % of control (lower = inhibition) [3] of 57.9%. The growth, % of control [4] was 54%, the cell viability, % of control (lower = more cytotoxic) [5] was 238% and the viability (% of control) [6] was 107%. The Potency [7] was “inactive”, the Potency [8] was “inactive” and the Potency [14] was “inactive”. For the same compound, the Potency [9] was “inactive” and the Potency [10] was “inactive”.
Work on `CO[C@H]1C(=O)[C@]2(C)[C@@H](OC)C[C@H]3OC[C@@]3(OC(C)=O)[C@H]2[C@H](OC(=O)c2ccccc2)[C@]2(O)C[C@H](OC(=O)[C@H](O)[C@@H](NC(=O)OC(C)(C)C)c3ccccc3)C(C)=C1C2(C)C` yielded a parasite growth, % of DMSO control [1] of 4.99%, a parasite growth remaining, % of DMSO control (lower = more inhibition) [2] of 13.7% and a parasite growth, % of control (lower = inhibition) [3] of 21.2%. The cell viability, % of control (lower = more cytotoxic) [5] was 28.9%, the viability (% of control) [6] was 13% and the Potency [7] was “inactive”. For the same compound, the Potency [8] was “inactive”, the Potency [14] was “inactive” and the Potency [9] was “inactive”. The Potency [10] was “inactive”.
`Oc1ccc(C2=Cc3ccc(O)cc3OC2)cc1` showed a parasite growth, % of DMSO control [1] of 19.6%, a parasite growth remaining, % of DMSO control (lower = more inhibition) [2] of 34.7% and a parasite growth, % of control (lower = inhibition) [3] of 27.9%. It also gave a growth, % of control [4] of 24.6%, a cell viability, % of control (lower = more cytotoxic) [5] of 16.5% and a viability (% of control) [6] of 3.88%. For the same compound, the Potency [8] was 5.9 µM (active), the Potency [9] was 6.62 µM (active) and the Potency [10] was 2.64 µM (active).
In the case of `CC(C)C(=O)Oc1ccc(CO)cc1[C@H](CCN(C(C)C)C(C)C)c1ccccc1`, the parasite growth, % of DMSO control [1] is reported as 37.9%, the parasite growth remaining, % of DMSO control (lower = more inhibition) [2] is reported as 40.7% and the parasite growth, % of control (lower = inhibition) [3] is reported as 20.1%. For the same compound, the cell viability, % of control (lower = more cytotoxic) [5] was 126%, the viability (% of control) [6] was 102% and the Potency [7] was “inactive”. For the same compound, the Potency [8] was “inactive” and the Potency [9] was “inactive”.
Compound `Cc1c(NC(=O)c2ccc(C(C)(C)C)cc2)cccc1-c1cn(C)c(=O)c(Nc2ccc(C(=O)N3CCOCC3)cc2)n1` has a parasite growth remaining, % of DMSO control (lower = more inhibition) [2] of 6.89%, a parasite growth, % of control (lower = inhibition) [3] of 10.1% and a growth, % of control [4] of 5.53%. For the same compound, the cell viability, % of control (lower = more cytotoxic) [5] was 29.7%, the viability (% of control) [6] was 42.2% and the Potency [7] was 11.8 µM (active). The Potency [9] was 20.9 µM (active) and the Potency [10] was 20.9 µM (active).
Work on `O=C(NCc1ccccc1)c1csc(Nc2ccncn2)n1` yielded a parasite growth remaining, % of DMSO control (lower = more inhibition) [2] of 79.6%, a cell viability, % of control (lower = more cytotoxic) [5] of 1.93% and a viability (% of control) [6] of 2.12%. The Potency [7] was “inactive”, the Potency [9] was 20.9 µM (active) and the Potency [10] was 18.7 µM (active).
